In article PMC7862700, “An all-to-all approach to the identification of sequence-specific readers for epigenetic DNA modifications on cytosine” one finds binding signal data, which are given here for one sequence.

Assay in all cases: DAPPL (digital affinity profiling via proximity ligation, sequencing); 10 mM Tris-HCl pH 7.5, 50 mM NaCl, 1 mM DTT, 4% glycerol, room temperature, 30 min; GST-TFs on glutathione beads, 16-mer random dsDNA library, 0.1% formaldehyde crosslink after washing; high values mean tight binding
For assay [1], the target named is T1, FEV (Homo sapiens, UniProt Q99581 1-238).
T1 sequence: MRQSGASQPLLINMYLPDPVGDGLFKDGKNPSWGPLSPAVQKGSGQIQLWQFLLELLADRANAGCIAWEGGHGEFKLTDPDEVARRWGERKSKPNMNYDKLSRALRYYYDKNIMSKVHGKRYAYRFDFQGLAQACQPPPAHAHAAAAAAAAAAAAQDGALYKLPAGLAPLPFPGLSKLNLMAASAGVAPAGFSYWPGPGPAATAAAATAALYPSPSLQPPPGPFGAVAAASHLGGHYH
The following applies: protein: recombinant; tags: N-terminal GST; dsDNA, one strand shown. An outline of the steps:
(§1)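 Yeast served to express human transcription factors as GST fusions, which were then captured on glutathione beads and labelled with DNA barcodes. Pooled with a tag-only sample, they were incubated with 200 nmole of a 16-mer random double-stranded DNA library for 30 min at room temperature in Tris/NaCl/DTT/glycerol buffer, washed, crosslinked with 0.1% formaldehyde, ligated by proximity, amplified by PCR and sequenced. Dividing each hexamer's read frequency for a factor by its frequency for the tag-only sample gives the binding signal.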

Assay [2] has as its target ETV5 (Homo sapiens, UniProt P41161 1-510). The following applies: protein: recombinant; tags: N-terminal GST; dsDNA, one strand shown. A digest of the protocol: as §1
The target of assay [3] is HSF1 (Homo sapiens, UniProt Q00613 1-529). The following applies: protein: recombinant; tags: N-terminal GST; chain copies: 3; dsDNA, one strand shown. An outline of the steps: as §1
Chain of HSF1 (Q00613 whole entry): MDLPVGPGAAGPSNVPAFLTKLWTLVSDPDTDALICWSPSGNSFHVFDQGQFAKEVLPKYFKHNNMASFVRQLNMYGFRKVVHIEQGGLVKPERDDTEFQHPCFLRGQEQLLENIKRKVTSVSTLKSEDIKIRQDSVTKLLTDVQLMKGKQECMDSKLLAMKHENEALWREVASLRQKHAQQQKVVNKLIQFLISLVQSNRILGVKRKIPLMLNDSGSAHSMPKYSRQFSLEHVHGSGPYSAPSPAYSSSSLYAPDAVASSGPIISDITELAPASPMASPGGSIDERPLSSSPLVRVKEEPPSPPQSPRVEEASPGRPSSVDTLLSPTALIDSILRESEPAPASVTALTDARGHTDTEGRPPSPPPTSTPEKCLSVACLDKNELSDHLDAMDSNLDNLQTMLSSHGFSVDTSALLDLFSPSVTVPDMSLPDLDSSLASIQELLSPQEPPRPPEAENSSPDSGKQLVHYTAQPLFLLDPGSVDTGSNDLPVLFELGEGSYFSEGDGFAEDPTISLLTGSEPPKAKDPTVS
Assay [4] deals with T2, SPIC (Homo sapiens, UniProt Q8N5J4 1-248).
T2 sequence: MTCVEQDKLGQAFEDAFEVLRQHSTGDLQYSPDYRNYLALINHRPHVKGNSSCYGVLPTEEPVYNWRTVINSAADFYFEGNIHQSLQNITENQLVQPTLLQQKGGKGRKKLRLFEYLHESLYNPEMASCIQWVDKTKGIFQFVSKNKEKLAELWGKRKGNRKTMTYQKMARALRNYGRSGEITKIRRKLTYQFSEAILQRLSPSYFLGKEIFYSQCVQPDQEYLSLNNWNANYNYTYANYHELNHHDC
The following applies: protein: recombinant; tags: N-terminal GST; dsDNA, one strand shown. An outline of the steps:
as §1

Assay [5] addresses ELF4 (Homo sapiens, UniProt Q99607 1-663). The following applies: protein: recombinant; tags: N-terminal GST; dsDNA, one strand shown. A digest of the protocol:
as §1

Assay [6] addresses T3, ELK4 (Homo sapiens, UniProt P28324-2 1-405).
T3 sequence: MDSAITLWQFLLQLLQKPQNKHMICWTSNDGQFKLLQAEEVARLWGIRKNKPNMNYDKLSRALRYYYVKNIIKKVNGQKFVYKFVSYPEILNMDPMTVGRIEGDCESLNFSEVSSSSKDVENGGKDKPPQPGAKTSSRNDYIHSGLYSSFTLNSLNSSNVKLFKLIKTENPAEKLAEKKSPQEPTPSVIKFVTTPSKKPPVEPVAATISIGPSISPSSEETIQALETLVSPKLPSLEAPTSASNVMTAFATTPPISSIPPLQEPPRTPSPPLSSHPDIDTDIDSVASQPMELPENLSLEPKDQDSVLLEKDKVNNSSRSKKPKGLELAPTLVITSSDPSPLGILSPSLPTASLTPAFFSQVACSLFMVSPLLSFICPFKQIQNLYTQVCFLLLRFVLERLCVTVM
The following applies: protein: recombinant; tags: N-terminal GST; dsDNA, one strand shown. An outline of the steps: as §1

For assay [7], the target named is T4, ETV2 (Homo sapiens, UniProt O00321 1-342).
T4 sequence: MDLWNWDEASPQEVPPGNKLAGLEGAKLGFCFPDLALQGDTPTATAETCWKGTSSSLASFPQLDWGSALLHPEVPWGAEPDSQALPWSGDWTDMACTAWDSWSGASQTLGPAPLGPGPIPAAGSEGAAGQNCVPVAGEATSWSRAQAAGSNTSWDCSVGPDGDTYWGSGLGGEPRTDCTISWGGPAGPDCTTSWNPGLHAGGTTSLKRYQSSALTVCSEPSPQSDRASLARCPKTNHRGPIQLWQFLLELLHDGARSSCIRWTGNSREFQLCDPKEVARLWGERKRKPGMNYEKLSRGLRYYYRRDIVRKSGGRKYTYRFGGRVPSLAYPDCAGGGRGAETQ
The following applies: protein: recombinant; tags: N-terminal GST; dsDNA, one strand shown. An outline of the steps: as §1

The target of assay [8] is T5, ELF3 (Homo sapiens, UniProt P78545 1-371).
T5 sequence: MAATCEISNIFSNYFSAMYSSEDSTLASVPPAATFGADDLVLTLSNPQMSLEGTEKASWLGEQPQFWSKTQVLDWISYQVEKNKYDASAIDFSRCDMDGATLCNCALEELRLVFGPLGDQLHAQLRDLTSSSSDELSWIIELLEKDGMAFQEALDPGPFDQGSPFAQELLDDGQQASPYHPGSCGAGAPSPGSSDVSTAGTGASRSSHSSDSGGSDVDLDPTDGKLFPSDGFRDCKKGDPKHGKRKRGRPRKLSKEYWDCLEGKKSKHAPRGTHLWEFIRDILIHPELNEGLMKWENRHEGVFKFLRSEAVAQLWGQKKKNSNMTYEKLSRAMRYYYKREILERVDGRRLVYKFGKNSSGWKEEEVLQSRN
The following applies: protein: recombinant; tags: N-terminal GST; dsDNA, one strand shown. An outline of the steps:
as §1

Assay [9] deals with CRX (Homo sapiens, UniProt O43186 1-299). The following applies: protein: recombinant; tags: N-terminal GST; dsDNA, one strand shown. An outline of the steps:
as §1

The target of assay [10] is ETV1 (Homo sapiens, UniProt P50549 1-477). The following applies: protein: recombinant; tags: N-terminal GST; dsDNA, one strand shown. A digest of the protocol:
as §1

The target in assay [11] is T6, ERF (Homo sapiens, UniProt P50548 1-548).
T6 sequence: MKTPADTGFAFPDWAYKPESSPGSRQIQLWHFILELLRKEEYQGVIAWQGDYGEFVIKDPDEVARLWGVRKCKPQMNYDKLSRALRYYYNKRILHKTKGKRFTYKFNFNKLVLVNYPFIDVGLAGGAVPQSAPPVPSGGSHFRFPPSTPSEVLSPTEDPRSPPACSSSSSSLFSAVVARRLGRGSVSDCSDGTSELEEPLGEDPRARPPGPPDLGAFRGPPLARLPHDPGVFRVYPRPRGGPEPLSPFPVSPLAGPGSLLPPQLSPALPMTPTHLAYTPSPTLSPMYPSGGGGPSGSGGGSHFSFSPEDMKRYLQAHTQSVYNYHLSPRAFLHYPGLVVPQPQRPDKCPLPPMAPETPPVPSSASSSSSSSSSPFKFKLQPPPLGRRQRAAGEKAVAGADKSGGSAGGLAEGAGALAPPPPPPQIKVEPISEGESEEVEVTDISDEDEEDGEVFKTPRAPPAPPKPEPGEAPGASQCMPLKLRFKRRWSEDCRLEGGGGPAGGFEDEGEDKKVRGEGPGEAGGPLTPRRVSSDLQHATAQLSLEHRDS
The following applies: protein: recombinant; tags: N-terminal GST; dsDNA, one strand shown. An outline of the steps: as §1

The target of assay [12] is T7, ETV3L (Homo sapiens, UniProt Q6ZN32 1-361).
T7 sequence: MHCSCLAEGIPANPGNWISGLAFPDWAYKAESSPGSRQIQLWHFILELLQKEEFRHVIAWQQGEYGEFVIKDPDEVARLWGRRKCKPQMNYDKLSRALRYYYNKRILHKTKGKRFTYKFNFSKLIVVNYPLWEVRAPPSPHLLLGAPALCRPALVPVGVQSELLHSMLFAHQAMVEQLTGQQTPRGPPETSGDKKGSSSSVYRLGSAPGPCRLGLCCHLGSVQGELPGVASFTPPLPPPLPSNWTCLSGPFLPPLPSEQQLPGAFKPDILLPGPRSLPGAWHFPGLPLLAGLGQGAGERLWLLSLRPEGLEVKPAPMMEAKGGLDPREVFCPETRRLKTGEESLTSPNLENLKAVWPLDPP
The following applies: protein: recombinant; tags: N-terminal GST; dsDNA, one strand shown. A digest of the protocol: as §1

The target of assay [13] is T8, ETS2 (Homo sapiens, UniProt P15036 1-469).
T8 sequence: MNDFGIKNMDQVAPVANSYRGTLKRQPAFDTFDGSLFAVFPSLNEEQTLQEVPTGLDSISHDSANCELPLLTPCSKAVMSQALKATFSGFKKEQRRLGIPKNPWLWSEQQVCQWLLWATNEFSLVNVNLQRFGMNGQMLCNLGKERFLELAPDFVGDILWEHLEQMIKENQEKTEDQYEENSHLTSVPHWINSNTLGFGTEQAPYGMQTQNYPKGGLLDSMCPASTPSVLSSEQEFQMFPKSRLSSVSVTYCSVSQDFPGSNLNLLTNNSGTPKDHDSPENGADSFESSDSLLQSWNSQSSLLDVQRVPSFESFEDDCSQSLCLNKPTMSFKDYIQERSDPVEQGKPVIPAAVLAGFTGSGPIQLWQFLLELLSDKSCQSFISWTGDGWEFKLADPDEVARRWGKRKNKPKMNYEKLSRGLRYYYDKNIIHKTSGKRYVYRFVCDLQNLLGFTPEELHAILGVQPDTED
The following applies: protein: recombinant; tags: N-terminal GST; dsDNA, one strand shown. An outline of the steps: as §1

Assay [14] addresses T9, SPDEF (Homo sapiens, UniProt O95238 1-335).
T9 sequence: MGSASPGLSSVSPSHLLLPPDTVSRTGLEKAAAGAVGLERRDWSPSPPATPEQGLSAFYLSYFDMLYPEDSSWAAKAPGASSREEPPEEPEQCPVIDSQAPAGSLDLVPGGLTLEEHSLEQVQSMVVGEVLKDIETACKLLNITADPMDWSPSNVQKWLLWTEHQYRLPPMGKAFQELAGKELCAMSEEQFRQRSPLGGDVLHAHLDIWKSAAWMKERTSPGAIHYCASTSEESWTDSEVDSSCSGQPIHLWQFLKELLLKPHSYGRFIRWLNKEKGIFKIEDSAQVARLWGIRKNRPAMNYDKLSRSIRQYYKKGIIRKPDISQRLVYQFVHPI
The following applies: protein: recombinant; tags: N-terminal GST; dsDNA, one strand shown. A digest of the protocol: as §1

Assay [15] has as its target T10, ETV7 (Homo sapiens, UniProt Q9Y603 1-341).
T10 sequence: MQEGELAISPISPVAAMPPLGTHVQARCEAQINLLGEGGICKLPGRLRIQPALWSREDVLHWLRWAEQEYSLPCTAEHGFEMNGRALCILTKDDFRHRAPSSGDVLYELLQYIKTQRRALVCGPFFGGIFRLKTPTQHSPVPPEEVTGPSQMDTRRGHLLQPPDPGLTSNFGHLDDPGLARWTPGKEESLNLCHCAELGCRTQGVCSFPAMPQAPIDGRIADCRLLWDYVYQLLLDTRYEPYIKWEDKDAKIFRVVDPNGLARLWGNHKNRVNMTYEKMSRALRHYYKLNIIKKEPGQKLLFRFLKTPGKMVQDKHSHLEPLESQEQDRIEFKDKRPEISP
The following applies: protein: recombinant; tags: N-terminal GST; dsDNA, one strand shown. A digest of the protocol: as §1

Assay [16] addresses T11, ELF5 (Homo sapiens, UniProt Q9UKW6-2 1-255).
T11 sequence: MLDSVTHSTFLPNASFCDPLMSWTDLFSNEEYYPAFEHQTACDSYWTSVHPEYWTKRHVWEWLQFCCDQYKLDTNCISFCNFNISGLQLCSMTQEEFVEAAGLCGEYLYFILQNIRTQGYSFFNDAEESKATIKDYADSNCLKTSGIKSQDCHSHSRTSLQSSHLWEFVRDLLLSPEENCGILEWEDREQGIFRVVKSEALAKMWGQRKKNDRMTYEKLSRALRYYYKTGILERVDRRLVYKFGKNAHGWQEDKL
The following applies: protein: recombinant; tags: N-terminal GST; dsDNA, one strand shown. A digest of the protocol:
as §1

Assay [17] has as its target T12, ETV3 (Homo sapiens, UniProt P41162-2 1-143).
T12 sequence: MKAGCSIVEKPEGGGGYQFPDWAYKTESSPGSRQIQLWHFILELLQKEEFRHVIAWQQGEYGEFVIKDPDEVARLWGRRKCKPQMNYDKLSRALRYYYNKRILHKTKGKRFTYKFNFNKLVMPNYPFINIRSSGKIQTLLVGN
The following applies: protein: recombinant; tags: N-terminal GST; dsDNA, one strand shown. A digest of the protocol: as §1

Assay [18] concerns the target ETV6 (Homo sapiens, UniProt P41212 1-452). The following applies: protein: recombinant; tags: N-terminal GST; dsDNA, one strand shown. A digest of the protocol:
as §1

Chain of ETV6 (P41212 whole entry): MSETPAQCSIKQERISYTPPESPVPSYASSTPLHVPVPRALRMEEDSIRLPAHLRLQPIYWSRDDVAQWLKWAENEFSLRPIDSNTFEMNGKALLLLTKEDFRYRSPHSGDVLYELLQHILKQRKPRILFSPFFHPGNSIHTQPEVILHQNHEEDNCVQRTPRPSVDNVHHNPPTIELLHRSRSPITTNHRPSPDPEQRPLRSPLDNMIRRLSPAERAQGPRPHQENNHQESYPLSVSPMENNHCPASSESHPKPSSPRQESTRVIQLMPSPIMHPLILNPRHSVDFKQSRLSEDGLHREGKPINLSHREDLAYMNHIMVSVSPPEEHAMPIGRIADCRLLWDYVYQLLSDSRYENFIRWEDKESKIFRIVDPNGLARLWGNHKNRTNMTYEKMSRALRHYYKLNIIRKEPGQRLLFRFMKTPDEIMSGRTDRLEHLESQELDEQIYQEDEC
Chain of CRX (O43186 whole entry): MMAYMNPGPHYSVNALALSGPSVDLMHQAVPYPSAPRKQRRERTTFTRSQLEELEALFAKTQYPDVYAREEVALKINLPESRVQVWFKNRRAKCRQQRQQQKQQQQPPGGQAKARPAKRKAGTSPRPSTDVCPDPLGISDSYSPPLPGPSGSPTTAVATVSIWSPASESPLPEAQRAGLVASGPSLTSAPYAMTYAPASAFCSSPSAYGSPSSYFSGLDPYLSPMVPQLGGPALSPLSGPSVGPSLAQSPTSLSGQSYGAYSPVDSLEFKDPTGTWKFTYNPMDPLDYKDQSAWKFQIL
Chain of ETV1 (P50549 whole entry): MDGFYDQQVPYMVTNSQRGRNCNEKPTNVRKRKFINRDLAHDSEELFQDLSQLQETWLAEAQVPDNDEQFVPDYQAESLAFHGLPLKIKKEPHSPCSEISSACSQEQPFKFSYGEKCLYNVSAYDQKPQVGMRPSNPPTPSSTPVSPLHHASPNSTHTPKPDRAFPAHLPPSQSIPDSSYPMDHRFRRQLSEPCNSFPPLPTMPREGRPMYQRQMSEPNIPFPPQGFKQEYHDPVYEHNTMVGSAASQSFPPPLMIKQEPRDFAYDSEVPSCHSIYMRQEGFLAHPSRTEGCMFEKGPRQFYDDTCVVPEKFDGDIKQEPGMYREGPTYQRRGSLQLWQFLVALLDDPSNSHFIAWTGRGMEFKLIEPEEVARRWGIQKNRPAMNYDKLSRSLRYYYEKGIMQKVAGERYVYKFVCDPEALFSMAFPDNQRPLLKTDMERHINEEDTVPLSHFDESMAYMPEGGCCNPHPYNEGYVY
Chain of ELF4 (Q99607 whole entry): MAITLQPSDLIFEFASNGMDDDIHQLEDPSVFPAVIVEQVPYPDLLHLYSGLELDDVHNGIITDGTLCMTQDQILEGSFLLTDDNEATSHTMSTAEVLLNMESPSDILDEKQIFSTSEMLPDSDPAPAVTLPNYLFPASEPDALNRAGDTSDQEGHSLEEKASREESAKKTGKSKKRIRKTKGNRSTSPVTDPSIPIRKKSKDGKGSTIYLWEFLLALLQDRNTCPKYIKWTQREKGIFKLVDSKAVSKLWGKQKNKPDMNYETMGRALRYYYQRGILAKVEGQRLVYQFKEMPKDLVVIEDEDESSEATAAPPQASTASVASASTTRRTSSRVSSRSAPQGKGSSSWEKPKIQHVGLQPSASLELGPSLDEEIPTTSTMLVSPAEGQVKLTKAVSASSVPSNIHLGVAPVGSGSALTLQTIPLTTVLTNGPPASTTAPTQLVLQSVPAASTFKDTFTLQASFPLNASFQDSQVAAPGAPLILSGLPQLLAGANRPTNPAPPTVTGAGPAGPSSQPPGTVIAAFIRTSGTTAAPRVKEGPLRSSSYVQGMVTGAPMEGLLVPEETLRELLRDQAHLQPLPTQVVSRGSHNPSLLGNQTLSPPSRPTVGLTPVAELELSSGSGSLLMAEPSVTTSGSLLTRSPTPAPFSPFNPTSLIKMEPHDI
Chain of ETV5 (P41161 whole entry): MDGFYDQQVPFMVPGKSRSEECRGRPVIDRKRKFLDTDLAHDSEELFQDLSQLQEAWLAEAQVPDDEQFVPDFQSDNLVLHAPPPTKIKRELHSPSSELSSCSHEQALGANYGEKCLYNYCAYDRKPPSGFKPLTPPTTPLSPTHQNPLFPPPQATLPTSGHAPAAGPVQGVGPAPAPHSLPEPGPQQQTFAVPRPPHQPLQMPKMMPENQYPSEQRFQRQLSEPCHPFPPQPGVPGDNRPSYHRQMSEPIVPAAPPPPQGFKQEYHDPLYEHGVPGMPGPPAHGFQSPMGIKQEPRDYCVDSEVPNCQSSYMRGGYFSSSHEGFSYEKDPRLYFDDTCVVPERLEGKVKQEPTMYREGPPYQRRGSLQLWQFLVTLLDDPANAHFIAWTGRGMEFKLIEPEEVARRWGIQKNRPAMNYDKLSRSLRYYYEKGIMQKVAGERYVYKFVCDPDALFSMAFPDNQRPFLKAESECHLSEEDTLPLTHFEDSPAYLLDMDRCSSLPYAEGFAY

TTAATT: the binding signal in assay [1] is 1.31 fold enrichment (6-mer frequency, TF over GST control); in assay [2] it was 1.49 fold enrichment (6-mer frequency, TF over GST control); in [3] it was 2.23 fold enrichment (6-mer frequency, TF over GST control); in assay [4], 1.33 fold enrichment (6-mer frequency, TF over GST control); in assay [5] it was 1.33 fold enrichment (6-mer frequency, TF over GST control); in assay [6], 1.3 fold enrichment (6-mer frequency, TF over GST control). The binding signal in assay [7] is 1.43 fold enrichment (6-mer frequency, TF over GST control); in assay [8] it was 1.27 fold enrichment (6-mer frequency, TF over GST control); in [9], 3.46 fold enrichment (6-mer frequency, TF over GST control); in [10] it was 1.34 fold enrichment (6-mer frequency, TF over GST control); in assay [11] it was 1.39 fold enrichment (6-mer frequency, TF over GST control); in assay [12], 1.39 fold enrichment (6-mer frequency, TF over GST control). Besides, the binding signal in [13] was 1.5 fold enrichment (6-mer frequency, TF over GST control); in assay [14], 1.3 fold enrichment (6-mer frequency, TF over GST control); in assay [15], 1.55 fold enrichment (6-mer frequency, TF over GST control); in [16], 1.43 fold enrichment (6-mer frequency, TF over GST control); in assay [17] it was 1.44 fold enrichment (6-mer frequency, TF over GST control); in [18] it was 1.4 fold enrichment (6-mer frequency, TF over GST control).
